This is a sample that favours compounds with a hit; in the whole collection about 10% have one here.
PTEN del growth: PTEN-deleted cell growth suppression. HCT116 PTEN-null viability, CellTiter-Glo, 60 h; stronger effect = lower value. viability, % at 10 µM. 1.2% of 140,000 active. AID 827;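 active = viability at or below a set limit, 4 SD under the median of all tested compounds, cut at about 3.7% in these data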;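 note: PTEN knockout HCT116 line with beta catenin targeted HCT116 as companion control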
ROMK mod: human ROMK K+ channel modulation, primary screen | 2% of 130,000 active | Tet-inducible ROMK, thallium flux fluorescence; actives lie on both sides | AID 1918 | P48048 | B-score at 10 µM;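 active = signal ratio slope over the read window, or its plate-corrected B-score, at least 3 SD from the plate mean, either direction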;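 note: B-score of the F/F0 ratio slope over 7 to 12 s after thallium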
Target sequence (P48048 whole entry, looked up): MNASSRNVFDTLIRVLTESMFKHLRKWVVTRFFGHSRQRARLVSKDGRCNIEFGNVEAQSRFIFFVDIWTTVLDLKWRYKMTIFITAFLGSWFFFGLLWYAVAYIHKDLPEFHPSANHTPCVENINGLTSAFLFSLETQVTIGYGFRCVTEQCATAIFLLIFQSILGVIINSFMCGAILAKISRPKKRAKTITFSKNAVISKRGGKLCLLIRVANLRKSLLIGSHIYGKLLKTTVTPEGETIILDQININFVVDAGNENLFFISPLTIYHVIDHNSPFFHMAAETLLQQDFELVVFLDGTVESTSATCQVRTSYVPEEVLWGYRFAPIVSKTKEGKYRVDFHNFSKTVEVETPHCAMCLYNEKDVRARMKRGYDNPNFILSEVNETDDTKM
p97 inhibitor: inhibitors of human p97 ATPase | recombinant p97 ATPase, Kinase-Glo ATP luminescence, 3 h | inhibition, % at 8 µM | 0.42% of 220,000 active; in the data active = inhibition above about 15%;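 note: 0% = DMSO vehicle and 100% = wells lacking enzyme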
L major viab: reduces viability of Leishmania major promastigotes; resazurin fluorescence viability; inhibition, % at 10 µM; 9% of 200,000 active; in the data active = inhibition above about 50%;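 note: promastigotes grown with compound for 44 hours at 28 °C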
HCT116 bCat-KO: beta-catenin-lacking colon tumor cell growth suppression | HCT116 beta-catenin knockout viability, CellTiter-Glo, 60 h; stronger effect = lower value | 1.5% of 140,000 active | AID 818 | viability, % at 10 µM;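 active = viability at or under a set limit, the compound median less 4 SD, cut at about 6% in these data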;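 note: 0% = Hyamine 1622 control at 20 µM and 100% = untreated cell control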
Insulin prom inh: TRM-6 insulin promoter activity inhibition; TRM-6 cells (human fetal islet line), insulin promoter-eGFP reporter, imaging; reporter expression induced with tamoxifen; inhibition, % at 2 µM; 0.9% of 130,000 active; AID 1273;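 active = inhibition above the mean plus 3 SD, with well images judged a real hit on visual review, cut at about 60% in these data, passing the limit was not always enough; inconclusive = inhibition over the cutoff but images rejected on review; inactive = inhibition not above the cutoff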
* = called active by the depositor; ? = inconclusive; nt = no result shown.

SMILES | PTEN del growth | ROMK mod | p97 inhibitor | L major viab | HCT116 bCat-KO | Insulin prom inh
COc1ccc(-n2c(O)c(C=NCCN(C)C)c(=O)[nH]c2=O)cc1 | nt | 0.26 | 7 | nt | nt | nt
COc1ccccc1[As](=O)(O)CC(O)COc1ccc(Cl)cc1Cl (stereo not given) | nt | nt | 6 | nt | nt | nt
Cc1c(C(=O)Nc2ccccc2)cc(-c2ccccc2)n1CCCN1CCOCC1 | nt | nt | -2 | nt | nt | nt
O=C(CCC(=O)N1CCC2(CC1)OCCO2)Nc1nnc(C(F)(F)F)s1 | 85 | -0.66 | 0 | -2 | 91 | ?
C#CCNc1ccncc1S(=O)(=O)NC(=O)NC(C)C | 100 | nt | -4 | -4 | 92 | 54
COc1ccccc1Sc1ccccc1CC(C)N (stereo not given) | 77 | -2.3 | 0 | 95* | 75 | 7
CCOC(=O)C1(CCc2ccccc2)CCN(Cc2cccc3c2OCO3)CC1 | nt | -2.4 | -2 | 79* | nt | nt
O=C(COc1ccc(Cl)cc1Cl)N1CCN(C/C=C/c2ccccc2)CC1 | 62 | -1.4 | -4 | 89* | 59 | -6
Oc1c(Cl)cc(Cl)cc1CN1CCN(Cc2ccccc2)CC1 | 93 | nt | -1 | 29 | 94 | -110
COCCCn1c(-c2ccc(OC)cc2)cc(C(=O)NC2CCCCCCC2)c1C | 48 | nt | -5 | 98* | 60 | 44
CCOC(=O)c1c(N)n(CCCOC(=O)c2ccco2)c2nc3ccccc3nc12 | 88 | -0.099 | 3 | 82* | 91 | nt
CC(Cc1ccccc1Sc1ccccc1)N(C)C (stereo not given) | 80 | -0.17 | -2 | 100* | 79 | -46
CCOC(=O)C1(CCc2ccccc2)CCN(Cc2cccc3cnccc23)CC1 | nt | -0.61 | -4 | 82* | nt | nt
CCOC(=O)c1c(-n2c(C)cc(/C=C3\C(=O)NC(=O)N(C)C3=O)c2C)sc2c1CCCC2 | 73 | 1.4 | 4 | 93* | 77 | nt
CCN(CC)c1ccc(CNCCc2ccccc2F)cc1 | nt | -0.044 | -2 | 94* | nt | nt
Clc1ccccc1CNC1CN2CCC1CC2 (stereo not given) | 97 | nt | 6 | 12 | 98 | 16
COc1cccc(C2CC3C(=O)C=CC2N3Cc2ccccc2)c1 (stereo not given) | 25 | nt | 5 | 99* | 31 | 3
CCOP(=O)(OCC)C(NC(=O)c1ccccc1C)C(Cl)(Cl)Cl (stereo not given) | 102 | nt | 1 | -4 | 100 | nt
CCc1ccc(CN2CCN(Cc3cc(Br)ccc3O)CC2)cc1 | nt | -1.6 | 1 | 81* | nt | -43
CCOC(=O)c1c(N)n(Cc2ccc(OC)cc2)c2nc3ccccc3nc12 | 66 | -0.62 | 2 | 96* | 74 | nt
CCOc1ccc(N=C2SCCCN2C)cc1 | 95 | 0.2 | 2 | -9 | 89 | -6
Cc1ccc2c(c1)C1CN(C)CCC1N2C(=O)Nc1cccc(C(F)(F)F)c1 (stereo not given) | 75 | -0.56 | 3 | 50* | 68 | 58
CN1CCN(c2ccc(F)cc2N)CC1 | nt | 0.18 | 6 | -8 | nt | -91
COc1cc2c(cc1/C=C/[N+](=O)[O-])OCO2 | nt | nt | -1 | 100* | nt | 8
Cc1ccc2c(c1)C1CN(C)CCC1N2C(=O)c1cn(-c2ccccc2)nc1-c1ccccc1 (stereo not given) | nt | -1.9 | -2 | 53* | nt | -150
SMILES | PTEN del growth | ROMK mod | p97 inhibitor | L major viab | HCT116 bCat-KO | Insulin prom inh
CCN1CCN(Cc2cc(Br)cc(Br)c2O)CC1 | 95 | 0.1 | -3 | 73* | 95 | 3
CCOC(=O)C1(CCc2ccccc2)CCN(Cc2csc(C(C)=O)c2)CC1 | nt | -0.91 | -3 | 83* | nt | nt
O=C(NC1CN2CCC1CC2)c1cc(Cl)c([N+](=O)[O-])c2nc[nH]c12 (stereo not given) | 0.6* | -0.51 | 0 | 36 | 0.8* | -250
Cc1ccc(-n2c(O)c(/C=N/NC(=O)c3ccncc3)c(=O)[nH]c2=O)cc1 | 94 | -0.17 | -6 | -6 | 97 | 24
CCCCOC(=O)C1=C(N)OC2=C(C(=O)CCC2)[C@]12C(=O)N(C)c1ccccc12 | 102 | nt | 2 | -2 | 96 | -4
CCN(CC)c1ccc(CN(C)CCc2ccc(OC)c(OC)c2)cc1 | 74 | -0.69 | -1 | 63* | 82 | nt
O=c1[nH]c(O)c(/C=C2/C=CC(c3cc(Cl)ccc3Cl)=N2)c(=O)[nH]1 | nt | nt | 1 | nt | nt | nt
CC(Cc1ccccc1)NCc1ccccc1O (stereo not given) | nt | -0.64 | 2 | 30 | nt | nt
CN(C)c1cccc2c(C#N)ccc(N(C)C)c12 | nt | -0.25 | 6 | 17 | nt | 87*
COc1ccc(CCNCc2ccncc2)cc1 | 96 | 0.3 | 1 | 90* | 91 | 28
Cc1ccc(CNCCc2ccccc2F)cc1 | 98 | 0.16 | 2 | 7 | 101 | -7
Cc1ccc(C(=O)NC(O)C(Cl)(Cl)Cl)cc1 (stereo not given) | 97 | -0.56 | 4 | -8 | 86 | nt
COCCNC(=O)c1c(N)n(CCC(C)C)c2nc3ccccc3nc12 | 74 | -1.3 | 0 | 100* | 83 | -28
COc1ccc(C2SCC(=O)Nc3c2c(C)nn3-c2ccccc2)cc1OC (stereo not given) | 92 | nt | -2 | 62* | 87 | -31
CCCCCCC(=O)N/N=C/c1c(O)n(CCCC)c(=S)[nH]c1=O | nt | nt | 4 | nt | nt | nt
Cc1ccc2cc(C=C(C#N)C#N)c(Cl)nc2c1 | 22 | 0.59 | 5 | 23 | 20 | nt
Cc1cc([N+](=O)[O-])c(Cl)cc1NC(=O)C(C)C | 95 | -0.33 | 2 | 58* | 84 | 11
COc1cc(Br)cc(CN2CCN(C)CC2)c1O | 99 | nt | 4 | 76* | 105 | 60
COCCOC(=O)c1c(N)n(Cc2ccc(OC)cc2)c2nc3ccccc3nc12 | 61 | nt | 13 | 89* | 70 | nt
CSCc1nnc2n1-c1ccc(Cl)cc1C(c1ccccc1)=NC2 | 82 | 0.016 | 2 | 94* | 71 | 44
Cc1ccc(CN2C(=O)CN=C(c3ccccc3)c3ccccc32)cc1 | 86 | -0.53 | 2 | 57* | 100 | 0
CC(=O)c1c(C)n(Cc2ccccc2Cl)c2ccc(O)cc12 | nt | 0.43 | 0 | -5 | nt | nt
CCN1CCN(Cc2cc(Br)ccc2O)CC1 | 104 | -0.16 | -1 | 85* | 101 | 38
CC(C)OC(=O)c1c(N)n(Cc2ccco2)c2nc3ccccc3nc12 | 75 | -1.2 | 2 | 56* | 86 | -33
O=C(N/N=C/c1c(O)n(-c2ccccc2)c(=O)[nH]c1=O)c1ccncc1 | 102 | -0.18 | -1 | 91* | 98 | -6
Cc1ccc2c(c1)[C@@H]1CN(C)CC[C@@H]1N2C(=O)Nc1cccc(C(F)(F)F)c1 | 54 | -1.2 | 1 | 81* | 45 | -20
Cc1ccc(C)c(C2(O)CC(C)N(C)CC2C)c1 (stereo not given) | 94 | 0.054 | 3 | 11 | 97 | nt
O=C(C[N+]12CCN(CC1)CC2)NCCc1ccc(Cl)cc1Cl | nt | 0.027 | 8 | -3 | nt | -35

Screening results from PubChem.
